Assay results published in PubChem BioAssay AID1159580 (chemical genetic matrix, 2015).
In all, about 5,500 compounds went through this assay and about 2,000 (36%) were called active. Inconclusive results (about 18%) are left out. No stated cut-off is given here; in the data, active means normalized growth mostly below about 0.91 (no sharp cut-off); inconclusive means no clear call, values can overlap the other calls; inactive means mostly above about 0.92. Some of the results follow.

Experiment: chemical genetic growth profiling, strain panel (AID 1159580);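 further: tested at 20 µM; growth read once vehicle control cultures reached saturation at 30 °C; 1 = growth at the plate median or of vehicle wells; lower values mean less growth of the strain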
Settings: growth OD
[1] = S. cerevisiae deletion strains, locus YAL013W, strain DEP1, hits give low values
[2] = S. cerevisiae deletion strains, locus YDR150W, strain NUM1, hits give low values
[3] = S. cerevisiae deletion strains, locus YNL322C, strain KRE1, hits give low values
[4] = S. cerevisiae deletion strains, locus YPL241C, strain CIN2, hits give low values

Measured: normalized growth

CC1C(=O)N(C)C(=O)c2nc[nH]c21 (configuration not stated)
inactive: [1] 0.997 | S. cerevisiae deletion strains, locus YAL040C, strain CLN3, hits give low values 0.993 | S. cerevisiae deletion strains, locus YCL061C, strain MRC1 (second series), hits give low values 1 | [2] 1.01 | S. cerevisiae deletion strains, locus YDR363W, strain ESC2, hits give low values 0.998 | S. cerevisiae deletion strains, locus YER002W, strain NOP16, hits give low values 1 | S. cerevisiae deletion strains, locus YGR229C, strain SMI1, hits give low values 0.992 | S. cerevisiae deletion strains, locus YMR307W, strain GAS1, hits give low values 0.991 | S. cerevisiae deletion strains, locus YNL128W, strain TEP1, hits give low values 1 | S. cerevisiae deletion strains, locus YNL175C, strain NOP13, hits give low values 1 | S. cerevisiae deletion strains, locus YNL197C, strain WHI3, hits give low values 0.989 | S. cerevisiae deletion strains, locus YNL224C, strain SQS1, hits give low values 1 | [3] 0.992 | S. cerevisiae deletion strains, locus YOR083W, strain WHI5 (second series), hits give low values 1.02 | [4] 1

Cc1nn(C)c(C)c1NS(=O)(=O)c1cc(Cl)sc1Cl
inactive: [1] 1 | S. cerevisiae deletion strains, locus YBR229C, strain ROT2, hits give low values 1.03 | S. cerevisiae deletion strains, locus YDL101C, strain DUN1, hits give low values 1.05 | S. cerevisiae deletion strains, locus YDL134C, strain PPH21, hits give low values 1.02 | [2] 0.956 | S. cerevisiae deletion strains, locus YEL061C, strain CIN8, hits give low values 1.03 | S. cerevisiae deletion strains, locus YGR078C, strain PAC10, hits give low values 1.01 | S. cerevisiae deletion strains, locus YHR030C, strain SLT2, hits give low values 1.04 | S. cerevisiae deletion strains, locus YHR087W, strain rtc3, hits give low values 1.03 | S. cerevisiae deletion strains, locus YJL187C, strain SWE1, hits give low values 1.02 | S. cerevisiae deletion strains, locus YJR043C, strain POL32, hits give low values 1.01 | S. cerevisiae deletion strains, locus YJR075W, strain HOC1, hits give low values 1.02 | S. cerevisiae deletion strains, locus YLR039C, strain RIC1, hits give low values 1 | S. cerevisiae deletion strains, locus YLR058C, strain SHM2 (second series), hits give low values 1.03 | S. cerevisiae deletion strains, locus YLR085C, strain ARP6, hits give low values 1.03 | S. cerevisiae deletion strains, locus YLR262C, strain YPT6, hits give low values 0.993 | S. cerevisiae deletion strains, locus YML094W, strain GIM5, hits give low values 1.01 | S. cerevisiae deletion strains, locus YMR219W, strain ESC1, hits give low values 1.01 | S. cerevisiae deletion strains, locus YMR263W, strain SAP30, hits give low values 0.914 | S. cerevisiae deletion strains, locus YNL153C, strain GIM3, hits give low values 1.04 | S. cerevisiae deletion strains, locus YNL298W, strain CLA4 (second series), hits give low values 1.04 | [3] 1.01 | S. cerevisiae deletion strains, locus YNR030W, strain Alg12, hits give low values 1.01 | S. cerevisiae deletion strains, locus YPL055C, strain LGE1, hits give low values 1.01 | [4] 1.01 | S. cerevisiae deletion strains, locus YPR135W, strain CTF4, hits give low values 1.14 | S. cerevisiae strains, strain wild type, hits give low values 1.02
